Source: PubChem (National Center for Advancing Translational Sciences (NCATS))
Nrf2 block = blocks Nrf2 signaling. A549 ARE-Fluc reporter, luciferase luminescence, 18-24 h. Potency, µM (series often up to 46 µM), inactives show at the highest dose activity change, negative = inhibition, actives largely listed as inhibitors. 2.1% of 360,000 active. AID 504444; further: potency means the concentration at half of the fitted maximal effect; on the % scale 0 is the no-effect control and ±100 the full control effect; nearly all actives have a fitted effect of over 60% in size
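Reporter: ARE-Fluc in A549. Exposure: 18-24 h, 37 °C, 5% CO2, 5% FBS OPTI-MEM. Readouts: fluorescent cytotoxicity (CellTiter-Fluor), then luminescent Nrf2 signal after BugLite.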
A549 viability = kills or reduces viability of A549 cells in Nrf2 counter-screen. 0.16% of 390,000 active. Potency, µM (top dose mostly 46 µM), inactives show at the highest dose activity change, negative = cytotoxicity, hits mostly inhibitors. A549 ARE-Fluc cells, CellTiter-Fluor viability, 18-24 h; further: potency means the concentration at half of the fitted maximal effect; on the % scale 0 is the no-effect control and ±100 the full control effect
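A549 ARE-Fluc cells in 5% FBS OPTI-MEM, 5000 cells/well, rested 2 h then exposed to compounds in concentration-response for 18-24 h at 37 °C. Viability by CellTiter-Fluor fluorescence (Ex 405/Em 525) after 30 min; luciferase luminescence (BugLite, 15 min, RT) read afterwards.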
IL-2 act = activators of IL-2; activation, % (series mostly up to about 46 µM); IL-2 activation reporter assay, cell-based qHTS; stimulated with anti-CD3/CD4/CD28 beads; in transgenic mouse T cells; 0.065% of 360,000 active; AID 652025; in the data active means activation above about 50%; inconclusive means mostly about 30% to 49%; further: 0% is about no effect
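Unstimulated transgenic mouse T cells, 750 per well, received compound and, after 60 minutes, anti-CD3/anti-CD4 bead plus anti-CD28 stimulation. EGFP and DsRed were quantified after 18 hours.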
p53 reactivator = re-activators of mutant p53; Potency, µM (highest dose often 92.2 µM), for inactives: top-dose activity change, positive = activation, usual class: activators; 0.063% of 320,000 active; H1299 p53-A138V BP100-luciferase reporter, luminescence, 24 h; further: potency means the concentration at half of the fitted maximal effect; % of control where 0% means no effect; nearly all actives have a fitted effect of over 45% in size
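p53-null H1299 cells stably carrying temperature-sensitive p53-A138V and a BP100-luciferase reporter were pinned with compounds (4-point, 1:5 series) and held 24 hrs at 37 deg C. Luminescence was read 10 min after detection reagent.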
Nrf2 activator = activators of Nrf2 (ARE) signaling; AREc32 ARE-luciferase reporter (MCF7-derived line), luminescence, 24 h; Potency, µM (titrated, usually from 46.1 µM), inactives show at the top dose activation, most hits filed as activators; 0.31% of 410,000 active; AID 624171; further: potency means the concentration at half of the fitted maximal effect; % of control where 0% means no effect; nearly all actives have a fitted effect of over 65% in size
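AREc32 cells carrying an ARE-driven firefly luciferase, 1000 cells/well in OPTI-MEM with 5% FBS, dosed after overnight attachment and incubated 24 hr at 37 deg C. Steady-Glo luminescence read after 30 min at RT.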
BRCA1 expr act = BRCA1 expression activation; AID 624202; Potency, µM (doses to about 46.1 µM), without a hit: at the top dose activation, hits mostly activators; 1.1% of 380,000 active; MCF7-BRCA1-FFLuc reporter, luminescence, 48 h; response scale: scaled: vehicle 0%, 10 µM genistein 100%; further: potency means the concentration at half of the fitted maximal effect; nearly all actives have a fitted effect of over 80% in size
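First, MCF7-BRCA1-FFLuc cells (2000/well) attach for 2 h; next, compounds are pin-added and incubated 48 h at 37 °C; finally, luciferase reagent is added and luminescence read after 15 min.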
An asterisk follows results filed as active; u = inconclusive; x = no result given; [ ] = dose if it differs, or a comment. The list is not random: actives were taken first. Their share in the collection is about 3.2%. Unless noted, the call rests on the fitted dose curve; in most records, active means well fitted curve in the direction sought with a large enough effect; inconclusive means small, poorly fitted or top-dose-only effect, or another doubt; inactive means no such curve, though single readings can be large; an effect the other way counts as inactive or inconclusive.

SMILES	Nrf2 block	A549 viability	IL-2 act	p53 reactivator	Nrf2 activator	BRCA1 expr act
CC(=O)c1ccccc1NC(=O)c1ccc(OCc2c(C)noc2C)cc1	13µM*	0.2%	-0.3	-3.8%	2.4%	-7.9%
CCc1cccc(NC(=O)c2sc3nc4n(c(=O)c3c2C)CCC4)c1	3.2%	10.2%	-2.2	23.8%	2.3%	12.6µM*
Cc1cnc(C=NNC(N)=S)c2cccc(N)c12	7.31µM*	u	-6.0	x	3.0%	-96.7%
COc1ccc(CSc2nnc(C)s2)cc1F	u	4.2%	0.8	u	-0.4%	4.47µM*
Cc1ccc2c(c1)C(c1ccncc1)=NNC(c1ccccc1)=N2	20.2%	-4.5%	-2.2	11.7%	3.8%	0.0%
O=C(Nc1nc2c(s1)CCCC2)c1ccc(S(=O)(=O)N2CCCc3ccccc32)cc1	18.4µM*	-17.8%	-1.3	15.3%	7.5%	-37.6%
O=c1c2ccccc2nnn1COc1cccc2ccccc12	13.5%	-0.5%	0.0	19.3%	11.6%	8.91µM*
c1ccc2c(-c3nc(-c4ccncc4)no3)cccc2c1	u	19.3%	-0.8	u	24.9%	33.2%
O=C(N/N=C/C(Br)=C/c1ccccc1)C1CC1	u	-2.6%	-6.9	u	20µM*	u
O=c1cc(-c2ccccc2)oc2cc(O)ccc12	-5.6%	-4.2%	3.0	x	2.0%	10µM*
Cc1ccc(NC(=O)N2CCC(c3ccccc3)C2)cc1C (centres undefined)	u	-1.3%	-3.1	18.2%	-0.6%	2.82µM*
Cc1ccc(S(=O)(=O)N(C)C)cc1NC(=O)CN1CCN(Cc2ccccc2)CC1	-6.5%	2.2%	1.1	-1.9%	0.0%	-4.2%
COc1ccc(OC)c(NC(=O)Cn2cnc3sc(C)c(S(=O)(=O)N4CCN(c5ccccc5OC)CC4)c3c2=O)c1	6.5%[9.27 µM]	-5.6%	x	x	-0.8%	x
CCc1ccc(NC(=O)Nc2ccon2)cc1	u	1.3%	-0.2	u	3.2%	3.16µM*
COc1ccccc1OCCNC(=O)c1ccc2c(c1)CCC2	u	3.2%	-0.2	u	2.8%	11.2µM*
O=C(CCc1nnc(-c2ccc(-c3ccccc3)cc2)o1)N1CCCCC1	-22.8%	-2.1%	-0.5	-4.1%	-0.6%	-4.4%
O=C(Nc1ccc(S(=O)(=O)N(Cc2ccccc2)c2ccccc2)cc1)c1ccc(F)cc1	23.1µM*	-8.9%	x	x	0.7%	x
CCSc1nncn1/N=C/c1ccc(OC)c(OC)c1	x	-7.6%	4.0	u	8.8%	22.1%
CC(=NNc1nc2ccccc2o1)c1cc2ccccc2cn1	u	10.3µM*	-5.3	x	-1.8%	u
Cc1ccc2c(c1)c(=O)c(S(=O)(=O)c1ccc(F)cc1)cn2CC(=O)Nc1ccc2c(c1)OCO2	-8.2%	-1.9%	x	x	-0.1%	-19.9%
CCS(=O)(=O)N1CCC(n2c(C(F)(F)F)nc3cccnc32)CC1	6.4%	6.9%	x	x	-0.8%	x
O=C(NC1CC1)c1sc2cc([N+](=O)[O-])ccc2c1Cl	16.2%	-6.9%	-0.3	17.0%	4.4%	52.9%
NS(=O)(=O)c1ccc(NC(=O)c2nc(S(=O)(=O)Cc3ccccc3F)ncc2Cl)cc1	x	x	x	x	x	16.6%
O=c1cc(-c2ccc(O)cc2)oc2ccc(O)cc12	-2.2%	-4.2%	-0.8	u	6.2%	2.82µM*
CC(C)N(C(=O)[C@H]1C[C@H](CC(=O)NCc2ccco2)C(=O)N2CCc3c([nH]c4cc(-c5ccco5)ccc34)[C@]12C)C(C)C	14.6µM*	-19.2%	-0.7	-8.1%	4.5%	-63.3%
Cc1cc(C)n(Cc2ccc(C(=O)Nc3ccc(Br)cc3C)o2)n1	-9.8%	1.0%	-0.8	-10.0%	-0.1%	8.3%
